# Results reported in PubChem BioAssay (Tox21).
# Inconclusive results are not listed. A call without a number means that no potency is given here. Activity calls are given as the source filed them. Calls come from the whole dose curve. Non-standard residues stand in square brackets, D forms with d. Residues, ends and D or L forms follow the SMILES beside them. pGlu = O=C1CC[C@@H](C(=O)O)N1
# Test: qHTS assay for small molecules that induce genotoxicity in human embryonic kidney cells expressing luciferase-tagged ATAD5 - cell viability (AID 651634); note: nearly all actives have a fitted effect of over 25% in size
# Details: HEK293T ATAD5-luc cells viability, CellTiter-Fluor, 15.5 h; series mostly up to 83.3 µM
# Summary of the method: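 Cells (HEK293T, luciferase-tagged ATAD5) are seeded at 2,000 per well, dosed with compound or DMSO vehicle, and incubated 15.5 hr at 37C and 5% CO2. CellTiter-Fluor is added for 30 min before fluorescence is measured.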
row,Structure (SMILES),Potency
1,COc1cc2c(cc1OC)[C@@H](c1ccccc1)CN(C)CC2,inactive
2,CCC(Cc1c(I)cc(I)c(O)c1I)C(=O)O (centres undefined),inactive
3,CC(=O)Oc1cccc(C(=O)O)c1OC(C)=O,inactive
4,O=C(NNCS(=O)(=O)O)c1ccncc1,inactive
5,CO/N=C(\C(=O)N[C@@H]1C(=O)N2C(C(=O)O)=C(CSC(=O)c3ccco3)CS[C@H]12)c1csc(N)n1,inactive
6,O=c1[nH]cnc2[nH]cc(CN3CCCCC3)c12,inactive
7,CO/N=C(\C(=O)N[C@@H]1C(=O)N2C(C(=O)OCOC(=O)C(C)(C)C)=C(/C=C\c3scnc3C)CS[C@H]12)c1csc(N)n1,inactive
8,CCCC(=O)O[C@]1(C(=O)COC(C)=O)CC[C@H]2[C@@H]3C[C@H](F)C4=CC(=O)C=C[C@]4(C)[C@@]3(F)[C@@H](O)C[C@@]21C,inactive
9,CCCc1ccc(C(=O)O)cc1,inactive
10,CC1(C)S[C@@H]2[C@H](NC(=O)C(C(=O)Oc3ccc4c(c3)CCC4)c3ccccc3)C(=O)N2[C@H]1C(=O)O (some centres undefined),inactive
11,CO[C@@]1(NC(=O)C2SC(=C(C(N)=O)C(=O)O)S2)C(=O)N2C(C(=O)O)=C(CSc3nnnn3C)CS[C@@H]21 (some centres undefined),inactive
12,O=C1CCC(=O)N1CO,inactive
13,C[C@@H](O)[C@H]1C(=O)N2C(C(=O)[O-])=C(SC3Cn4cnc[n+]4C3)[C@H](C)[C@H]12 (some centres undefined),inactive
14,CC(C)[C@@H]1CC[C@@H](C)C[C@H]1OC(=O)c1ccccc1O,inactive
15,N#Cc1ccc2c(c1)N(CCCN1CCC(O)CC1)c1ccccc1S2,inactive
16,CO[C@H]1C[C@H](O[C@H]2[C@H](C)[C@@H](O[C@@H]3O[C@H](C)C[C@H](N(C)C)[C@H]3OC(C)=O)[C@@H](C)C[C@]3(CO3)C(=O)[C@H](C)[C@@H](OC(C)=O)[C@@H](C)[C@@H](C)OC(=O)[C@@H]2C)O[C@@H](C)[C@@H]1OC(C)=O,inactive
17,C[C@]12CC[C@@H]3c4ccc(OS(=O)(=O)O)cc4CC[C@H]3[C@@H]1CCC2=O,inactive
18,Nc1nc2c(c(=O)[nH]1)N(C=O)C(CNc1ccc(C(=O)N[C@@H](CCC(=O)O)C(=O)O)cc1)CN2 (some centres undefined),inactive
19,C/C=C(/CC[C@@H](C)[C@H]1CC[C@H]2C3=CC[C@H]4[C@H](C)[C@@H](O)CC[C@]4(C)[C@H]3CC[C@]12C)C(C)C,inactive
20,OC[C@H]1O[C@@H](n2cnc3c2NC=NC[C@H]3O)C[C@@H]1O,inactive

row,Structure (SMILES),Potency
1,O=C(O)c1nc(=O)[nH]c(=O)[nH]1,inactive
2,C=CCSSSCC=C,inactive
3,CS(=O)(=O)Nc1cc2occ(NC=O)c(=O)c2cc1Oc1ccccc1,inactive
4,CC(C(=O)O)c1ccc(C2CCCCC2)c2ccccc12 (centres undefined),inactive
5,CC[C@H](C)[C@H](NC(=O)[C@H](Cc1ccccc1)NC(=O)[C@H](C)NC(=O)[C@H](CC(=O)O)NC(=O)[C@H](CCCCN)NC(=O)[C@H](CO)NC(=O)[C@@H]1CCCN1C(=O)[C@@H]1CCC(=O)N1)C(=O)NCC(=O)N[C@@H](CC(C)C)C(=O)N[C@@H](CCSC)C(N)=O ([pGlu]PSKDAFIGLM-NH2),inactive
6,Cc1cccc(C)c1NC(=O)NC1=CCCN1C,inactive
7,Cn1cc(NC(=O)c2cc(NC(=O)c3cc(NC=O)cn3C)cn2C)cc1C(=O)NCCC(=N)N,inactive
8,CCCCCCCCCCCCCCCC(=O)O[C@@H]1[C@@H](O)[C@@H](O)[C@@H]([C@H](NC(=O)[C@@H]2C[C@@H](CCC)CN2C)[C@H](C)Cl)O[C@@H]1SC,inactive
9,Cc1cccc(Nc2ncccc2C(=O)O)c1C,inactive
10,NCCCNCCCCNC(=O)C(O)NC(=O)CCCCCCN=C(N)N (centres undefined),inactive
11,CC1(C)C2CC[C@]3(C)[C@H](C(=O)C=C4[C@@H]5C[C@@](C)(C(=O)O)CC[C@]5(C)CC[C@]43C)[C@@]2(C)CC[C@@H]1O[C@H]1O[C@H](C(=O)O)[C@@H](O)[C@H](O)[C@H]1O[C@@H]1O[C@H](C(=O)O)[C@@H](O)[C@H](O)[C@H]1O (some centres undefined),inactive
12,CN1c2c(nc(N)[nH]c2=O)NCC1CNc1ccc(C(=O)NC(CCC(=O)O)C(=O)O)cc1 (centres undefined),inactive
13,Oc1cc(O)cc(O)c1,inactive
14,NC(=O)OCC(O)COc1ccc(Cl)cc1 (centres undefined),inactive
15,O=C1NC(=O)[C@H]2[C@@H]1[C@@H]1C=C[C@H]2C1,inactive
16,CC(C)[C@H](N)C(=O)OCC(CO)OCn1cnc2c(=O)[nH]c(N)nc21 (some centres undefined),inactive
17,Cc1ncc(C[n+]2csc(CCOP(=O)(O)OP(=O)(O)O)c2C)c(N)n1,inactive
18,NCCCC[C@H](N)C(=O)O,inactive
19,CNCC(O)c1ccc(OC(=O)C(C)(C)C)c(OC(=O)C(C)(C)C)c1 (centres undefined),inactive
